# Laboratory results: PubChem BioAssay (Tox21)
# Values without a mark were called inactive. Results filed as inconclusive are left out. The source made the active and inactive calls. The call rests on the fitted dose curve.
# Biological target: Acetylcholinesterase (Homo sapiens) (UniProt P22303)
# Assay: Acetylcholinesterase (AChE) small molecule antagonists: enzyme-based qHTS assay (AID 1347397); further: nearly all actives have a fitted effect of over 55% in size
# Settings: Potency: AChE enzyme activity inhibition; outcome: AChE enzyme activity inhibition; series mostly up to 115 µM; activity change, negative = inhibition: at the top concentration
# In short: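 Colorimetric DTNB readout of acetylthiocholine hydrolysis, 10 min at room temperature, after 30 min room-temperature exposure of 50 mU/mL recombinant human enzyme to compound; DMSO vehicle control.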
# On the % scale 0 is the no-effect control and ±100 the full control effect.
# Acetylcholinesterase (Homo sapiens), sequence (P22303 whole entry, looked up): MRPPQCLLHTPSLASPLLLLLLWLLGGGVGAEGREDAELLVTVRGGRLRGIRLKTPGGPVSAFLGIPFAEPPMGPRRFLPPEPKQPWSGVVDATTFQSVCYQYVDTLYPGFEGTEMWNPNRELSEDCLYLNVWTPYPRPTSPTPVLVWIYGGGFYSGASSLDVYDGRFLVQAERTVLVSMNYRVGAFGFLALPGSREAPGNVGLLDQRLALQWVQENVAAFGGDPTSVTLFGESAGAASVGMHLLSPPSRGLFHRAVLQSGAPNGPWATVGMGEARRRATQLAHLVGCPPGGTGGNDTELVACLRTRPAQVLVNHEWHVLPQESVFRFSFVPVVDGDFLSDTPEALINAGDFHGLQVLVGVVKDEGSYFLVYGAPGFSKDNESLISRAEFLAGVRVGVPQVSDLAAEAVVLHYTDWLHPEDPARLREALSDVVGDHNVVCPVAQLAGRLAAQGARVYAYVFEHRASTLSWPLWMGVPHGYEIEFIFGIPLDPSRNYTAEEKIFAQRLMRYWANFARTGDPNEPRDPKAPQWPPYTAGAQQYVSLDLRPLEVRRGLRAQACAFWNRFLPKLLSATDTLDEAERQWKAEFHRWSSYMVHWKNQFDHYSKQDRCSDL
Compound,"activity change, negative = inhibition",Potency
CC(=O)OC(C)c1ccccc1 (stereo not drawn),0.599%,–
CC1(C)CC(O)CC(C)(C)N1,0.403%,–
C=CCOC(=O)c1ccc(C(=O)OCC=C)c(C(=O)OCC=C)c1,0.774%,–
CCCCN(CCCC)C(=S)SSC(=S)N(CCCC)CCCC,-26.8%,–
Cc1ccc(C(C)C)cc1O,0.468%,–
CC1=C(C(=O)O)N2C(=O)[C@@H](NC(=O)[C@H](N)C3=CCC=CC3)[C@H]2SC1,0.656% [at 53 µM],–
NC(N)=NCCN1CCCCCCC1,0% [at 0.435 µM],–
ICCc1ccccc1,4.1%,–
O=C(Oc1ccccc1)Oc1ccccc1,0.409%,–
CCN(Cc1c(F)cccc1Cl)c1c([N+](=O)[O-])cc(C(F)(F)F)cc1[N+](=O)[O-],1.45%,–
Nc1nc2c(ncn2CCC(CO)CO)c(=O)[nH]1,0% [at 53 µM],–
O=C(O)C(S)C(S)C(=O)O (stereo not drawn),-0.405% [at 53 µM],–
Clc1ccc2cc3ccccc3cc2c1,1.88%,–
N[C@H]1C(O)O[C@H](CO)[C@H](O)[C@@H]1O (stereo partly drawn),1.96%,–
N#Cc1ccccc1,–,inactive
OC1CCCCCCCCCCC1,–,inactive
CCCCCCCC=O,–,inactive
CC=C(Cl)Cl,-1.34%,–
CS(=O)(=O)CCNCc1ccc(-c2ccc3ncnc(Nc4ccc(OCc5cccc(F)c5)c(Cl)c4)c3c2)o1,2.43% [at 53 µM],–
CCCNC(C)C(=O)Nc1c(C)csc1C(=O)OC (stereo not drawn),0% [at 53 µM],–

Compound,"activity change, negative = inhibition",Potency
CN(C)CCOC(c1ccccc1)c1ccc(Br)cc1 (stereo not drawn),-0.947% [at 53 µM],–
CCOC(=O)C(F)(F)F,-1.71%,–
CCCCCCCCN,0.156%,–
CC(c1cc2ccccc2s1)N(O)C(N)=O (stereo not drawn),–,inactive
CN(c1nccc(=O)[nH]1)C1CCN(c2nc3ccccc3n2Cc2ccc(F)cc2)CC1,-0.117% [at 53 µM],–
O=C(O)c1ccco1,-0.263%,–
CN(C)c1ccc(O)c2c1C[C@H]1C[C@H]3[C@H](N(C)C)C(=O)C(C(N)=O)=C(O)[C@@]3(O)C(=O)C1=C2O,–,inactive
CC/C(C)=N/O,–,inactive
CC1(C)O[C@H]2CC(=O)OC[C@]23[C@H]2CC[C@@]4(C)[C@H](c5ccoc5)OC(=O)[C@H]5O[C@]54[C@]2(C)C(=O)C[C@@H]13,-1.21% [at 53 µM],–
CCc1oc2ccccc2c1C(=O)c1cc(Br)c(O)c(Br)c1,-1.48% [at 53 µM],–
C[C@H]1O[C@H](O[C@H]2[C@H](O)[C@@H](O)[C@@H](O[C@H]3[C@H](O)[C@@H](O)[C@H](O)O[C@@H]3CO)O[C@@H]2CO)[C@H](O)[C@@H](O)[C@@H]1N[C@H]1C=C(CO)[C@@H](O)[C@H](O)[C@H]1O,0.892% [at 53 µM],–
CCc1c(C(=O)NN2CCCCC2)nn(-c2ccc(Cl)cc2Cl)c1-c1ccc(Br)cc1,1.84%,–
Oc1ccc2c(c1)OC[C@@H](N1CCC(O)(c3ccc(F)cc3)CC1)[C@H]2O,1.32% [at 53 µM],–
CC(=O)c1c(C)c([N+](=O)[O-])c(C(C)(C)C)c([N+](=O)[O-])c1C,-3.88%,–
C=CCc1cc(OC)c(O)c(C(=O)NCCO)c1,3.77% [at 53 µM],–
CCCOC(=O)C(C)O (stereo not drawn),0.941%,–
CCOCCO,–,inactive
C=CCOC(=O)C(=C)C,–,inactive
COc1ccccc1Oc1c(NS(=O)(=O)c2ccc(C(C)(C)C)cc2)nc(-c2ncccn2)nc1OCCO,0.554% [at 53 µM],–

# Biological target: Acetylcholinesterase (Homo sapiens) (UniProt P22303)
# Assay: Acetylcholinesterase (AChE) small molecule antagonists: fluorescence cell-based qHTS assay (AID 1347398); further: nearly all actives have a fitted effect of over 50% in size
# Settings: SH-SY5Y cells; Potency: AChE activity; outcome: AChE activity; series mostly up to 115 µM; activity change, negative = inhibition: at the top concentration
# In short: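 Cellular AChE activity read as thiocholine from acetylthiocholine hydrolysis, detected by Thiolite Green fluorescence at 490/520 nm after 40 min at room temperature. Compounds were pre-incubated 30 min at 37 C on adherent SH-SY5Y cells.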
Compound,"activity change, negative = inhibition",Potency
CC(=O)OC(C)c1ccccc1 (stereo not drawn),6.1%,–
CC1(C)CC(O)CC(C)(C)N1,-23.3%,–
C=CCOC(=O)c1ccc(C(=O)OCC=C)c(C(=O)OCC=C)c1,2.03%,–
CCCCN(CCCC)C(=S)SSC(=S)N(CCCC)CCCC,-19%,–
Cc1ccc(C(C)C)cc1O,2.64%,–
CC1=C(C(=O)O)N2C(=O)[C@@H](NC(=O)[C@H](N)C3=CCC=CC3)[C@H]2SC1,-4.82% [at 53.7 µM],–
NC(N)=NCCN1CCCCCCC1,3.67% [at 0.439 µM],–
ICCc1ccccc1,-1.05%,–
O=C(Oc1ccccc1)Oc1ccccc1,-15.7%,–
CCN(Cc1c(F)cccc1Cl)c1c([N+](=O)[O-])cc(C(F)(F)F)cc1[N+](=O)[O-],-0.832%,–
Nc1nc2c(ncn2CCC(CO)CO)c(=O)[nH]1,2.49% [at 53.7 µM],–
O=C(O)C(S)C(S)C(=O)O (stereo not drawn),-0.233% [at 53.7 µM],–
Clc1ccc2cc3ccccc3cc2c1,-4.11%,–
N[C@H]1C(O)O[C@H](CO)[C@H](O)[C@@H]1O (stereo partly drawn),0.254%,–
N#Cc1ccccc1,–,inactive
OC1CCCCCCCCCCC1,–,inactive
CCCCCCCC=O,–,inactive
CC=C(Cl)Cl,4.39%,–
CS(=O)(=O)CCNCc1ccc(-c2ccc3ncnc(Nc4ccc(OCc5cccc(F)c5)c(Cl)c4)c3c2)o1,-15.3% [at 53.7 µM],–
CCCNC(C)C(=O)Nc1c(C)csc1C(=O)OC (stereo not drawn),-8.97% [at 53.7 µM],–

Compound,"activity change, negative = inhibition",Potency
CN(C)CCOC(c1ccccc1)c1ccc(Br)cc1 (stereo not drawn),-14% [at 53.7 µM],–
CCOC(=O)C(F)(F)F,2.78%,–
CCCCCCCCN,-11.8%,–
CC(c1cc2ccccc2s1)N(O)C(N)=O (stereo not drawn),–,inactive
CN(c1nccc(=O)[nH]1)C1CCN(c2nc3ccccc3n2Cc2ccc(F)cc2)CC1,-4.19% [at 53.7 µM],–
O=C(O)c1ccco1,4.12%,–
CN(C)c1ccc(O)c2c1C[C@H]1C[C@H]3[C@H](N(C)C)C(=O)C(C(N)=O)=C(O)[C@@]3(O)C(=O)C1=C2O,–,inactive
CC/C(C)=N/O,–,inactive
CC1(C)O[C@H]2CC(=O)OC[C@]23[C@H]2CC[C@@]4(C)[C@H](c5ccoc5)OC(=O)[C@H]5O[C@]54[C@]2(C)C(=O)C[C@@H]13,1.37% [at 53.7 µM],–
CCc1oc2ccccc2c1C(=O)c1cc(Br)c(O)c(Br)c1,-8.86% [at 53.7 µM],–
C[C@H]1O[C@H](O[C@H]2[C@H](O)[C@@H](O)[C@@H](O[C@H]3[C@H](O)[C@@H](O)[C@H](O)O[C@@H]3CO)O[C@@H]2CO)[C@H](O)[C@@H](O)[C@@H]1N[C@H]1C=C(CO)[C@@H](O)[C@H](O)[C@H]1O,-0.446% [at 53.7 µM],–
CCc1c(C(=O)NN2CCCCC2)nn(-c2ccc(Cl)cc2Cl)c1-c1ccc(Br)cc1,5.1%,–
Oc1ccc2c(c1)OC[C@@H](N1CCC(O)(c3ccc(F)cc3)CC1)[C@H]2O,-11.1% [at 53.7 µM],–
CC(=O)c1c(C)c([N+](=O)[O-])c(C(C)(C)C)c([N+](=O)[O-])c1C,-30.7%,–
C=CCc1cc(OC)c(O)c(C(=O)NCCO)c1,3.98% [at 53.7 µM],–
CCCOC(=O)C(C)O (stereo not drawn),4.71%,–
CCOCCO,–,inactive
C=CCOC(=O)C(=C)C,–,inactive
COc1ccccc1Oc1c(NS(=O)(=O)c2ccc(C(C)(C)C)cc2)nc(-c2ncccn2)nc1OCCO,4.56% [at 53.7 µM],–
